# Assay outcomes: PubChem BioAssay, University of Pittsburgh Molecular Library Screening Center
# The full list was thinned out, with hits kept by preference.
# HIV RNase H inh-1: HIV-1 RT RNase H inhibitors, primary screen, biochemical, fluorescence; Gag-Pol polyprotein (Human immunodeficiency virus type 1 group M subtype B (isolate …; RT-RNase H RNA/DNA duplex cleavage; inhibition, % at 10 µM; 1.9% of 65,000 active; in the data active means inhibition above about 50%
# HIV RNase H inh-2: HIV-1 RT RNase H inhibitors, retest, confirmation, biochemical; Recombinant RT RNase H, fluorescent RNA/DNA duplex cleavage; AID 651, 2007; inhibition, % at 10 µM; 39% of 1,000 active; shares compounds with HIV RNase H inh-1; in the data active means inhibition above about 48%; inconclusive means no clear call, values can overlap the other calls
# Numbers without * were called inactive; ? = inconclusive.
SMILES,HIV RNase H inh-1,others
CCCCCCn1c(SCC(=O)Nc2cc(C)on2)nc2ccccc2c1=O,47,
CSCSC1=C(C#N)C(c2ccccc2Cl)C(C(C)=O)=C(C)N1 (stereo unspecified),70*,HIV RNase H inh-2=42
CCCCCCC(N)CC(=O)O (stereo unspecified),-3,
COc1cc(S(=O)(=O)NCc2ccccc2)ccc1F,-10,
Cn1c(SCC(=O)N2CCCCC2)nc2cccnc21,-8,
Cc1ccc(NC(=O)C2CCCN2S(=O)(=O)c2ccc(F)cc2)c(C)c1 (stereo unspecified),-3,
CCOc1ccc(-c2nc(CSc3nncs3)cs2)cc1OC,-30,
CCc1c(C)nc(N)n2c(SCC(=O)N3CCCC(C)C3)nnc12 (stereo unspecified),3,
O=C(C1CCCN1C(=O)c1cccs1)N1CCc2ccccc21 (stereo unspecified),-7,
COC(=O)CCC(=O)Nc1ccc(Br)cc1,10,
O=C(Oc1ccc(-c2cnc3ccccc3n2)cc1)c1ccco1,73*,HIV RNase H inh-2=?
Cc1ccc(-c2nnn(CC(=O)N(CC(=O)NC3CCCC3)c3cnc4ccccc4c3)n2)o1,10,
Cc1c(-c2ccccc2)sc(N)c1C(=O)N1CCOCC1,85*,HIV RNase H inh-2=25
CCOc1cc(C2NC(=O)NC(C)=C2C(=O)OCc2ccccc2)ccc1O (stereo unspecified),-17,
CCc1ccc(OCc2nnc(SCC(=O)NCc3ccco3)o2)cc1,-15,
CCOC(=O)C1(Cc2ccc(O)cc2)NC(c2ccco2)C2C(=O)N(c3ccccc3F)C(=O)C21 (stereo unspecified),4,
CCCn1c(SCC(=O)NCCc2ccc(Cl)cc2Cl)n[nH]c1=O,-19,
O=C(Sc1nnnn1C1CCCCC1)c1cccs1,62*,HIV RNase H inh-2=40
COc1ccc2c(c1)c(=O)cc(C)n2CC(=O)NCc1ccco1,-6,
Cn1cc(/C=N/n2cnc3sc4c(c3c2=O)CCCC4)c2ccccc21,-6,
CCCCn1c2nc3ccccc3nc2c2c(=N)oc(C)nc21,-10,
COc1ccc(OC)c(C2C(C(=O)c3ccco3)=C(O)C(=O)N2CCCN2CCOCC2)c1 (stereo unspecified),-11,
CCOC(=O)c1c(N)sc(C(=O)N2CCOCC2)c1C,0,
CC(C)C1Cc2c(C#N)c(N)sc(=S)c2CO1 (stereo unspecified),21,
CCOC(=O)N1CCC(N2C(=O)c3ccccc3C2=O)CC1,3,
SMILES,HIV RNase H inh-1,others
O=C(NCc1ccco1)c1ccc(CS(=O)(=O)Cc2ccc(Cl)cc2)o1,-8,
CC1CC(C)(C)NC(=S)S1 (stereo unspecified),78*,HIV RNase H inh-2=52*
CN=C(Nc1cc(C)nn1CCC#N)c1ccc(F)cc1,0,
O=C1c2oc3ccc(Cl)cc3c(=O)c2C(c2cccnc2)N1Cc1ccco1 (stereo unspecified),2,
CC1(C)CC2CC(C)(CN2C(=O)C23CCC(C)(C(=O)O2)C3(C)C)C1 (stereo unspecified),-5,
CC1CN(C(=O)Nc2ccc3snnc3c2)c2ccccc21 (stereo unspecified),-8,
COc1ccc(C2c3c(oc4ccccc4c3=O)C(=O)N2c2ccccn2)cc1OC (stereo unspecified),-2,
CCOc1ccc(-c2nnc(N(CC)C(=O)C3CCC3)s2)cc1,66*,HIV RNase H inh-2=1
CC1CCN(C(=O)CSc2nnc(Cn3c(=O)sc4ccccc43)n2C)CC1,-11,
O=C(CN1CCCC1)Nc1ccc(-c2nc3cc(NC(=O)CN4CCCC4)ccc3o2)cc1,23,
CCOc1ccc(N(CC(=O)Nc2ccc3c(c2)OCCO3)S(=O)(=O)c2c(C)noc2C)cc1,56*,HIV RNase H inh-2=12
N#CCCCn1c(-c2ccccc2)noc1=O,-13,
O=C(c1ccco1)N1CCN(CC(O)COc2ccc3oc4ccccc4c3c2)CC1 (stereo unspecified),-9,
CCOC(=O)c1cc(-c2ccc(C)cc2)n(CC(=O)NCc2ccco2)c1C,58*,HIV RNase H inh-2=31
CN1CCN(Cc2ccc(-c3ccc(Cl)cc3)o2)CC1,-4,
O=C(Nc1nc(-c2cc3ccccc3oc2=O)cs1)c1ccco1,-1,
O=C(NCCc1ccccc1)C1CCN(S(=O)(=O)c2ccc(-c3nn[nH]n3)cc2)CC1,0,
O=C(O)Cn1c(O)c(C=Nc2ccccc2)sc1=S,-3,
O=C1C(=O)N(CCCn2ccnc2)C(c2cccnc2)/C1=C(/O)c1ccc(Br)cc1 (stereo unspecified),1,
Cc1cc(C)nc(SCC(=O)O)n1,1,
COc1cccc2c1N1C(=O)c3c(C(=O)O)cccc3C1CC2(C)C (stereo unspecified),4,
Cc1cc(C)c2c(=O)n(CC(=O)N3CCC(N4CCCCC4)CC3)sc2n1,83*,HIV RNase H inh-2=58*
Cn1nnnc1SCCNC/C=C/c1ccccc1,-3,
Cc1cc(-c2nc3c4c5c(sc4[nH]c(=O)n3n2)CCC5)c(C)o1,81*,HIV RNase H inh-2=?
CCOC(=O)C1CCN(C(=O)CNS(=O)(=O)c2cccs2)CC1,-8,
SMILES,HIV RNase H inh-1,others
CC1(C)Cc2ccccc2C2CC(O)C(=O)N21 (stereo unspecified),25,
Cc1ccccc1C(=O)c1ccc2c(c1)n(C)c(=O)n2C,-9,
Cc1cccc(N=C(N2CCOCC2)P(=O)(N2CCOCC2)N2CCOCC2)c1,-3,
O=C(CSc1nnc(CNc2ccc(F)cc2)o1)N1CCN(C(=O)c2ccco2)CC1,-12,
CC(C)OC(=O)CSc1nnc(-c2ccc(Cl)cc2Cl)o1,2,
CCCCOc1ccc(CNn2c(C)nc3ccccc3c2=O)cc1,-5,
CCOC(=O)c1sc(N)nc1-c1ccccc1,71*,HIV RNase H inh-2=38
CC1CCCN(C(=O)C2CCN(S(=O)(=O)c3cccc4cccnc34)CC2)C1 (stereo unspecified),-16,
O=C1CCCc2nc(N3CCc4ccccc43)ncc21,3,
O=C(COc1ccc(Cl)cc1)Nc1nnc(-c2ccc3c(c2)CCCC3)o1,87*,HIV RNase H inh-2=67*
O=C(CSc1nnc(-c2ccc(F)cc2)o1)N1CCN(C(=O)c2ccco2)CC1,81*,HIV RNase H inh-2=32
COc1ccc(C2C(C(=O)O)c3ccccc3C(=O)N2C)cc1Br (stereo unspecified),-3,
CCOC(=O)c1c(NC(C)=O)no[n+]1[O-],2,
CC(=O)Nc1sc(C)c(C)c1C(=O)OC1CCOC1=O (stereo unspecified),-9,
COC(=O)C1=C(C)N=C2SCCC(=O)N2C1/C=C/c1ccccc1 (stereo unspecified),-3,
O=C1NC(c2cccs2)Nc2sc3c(c21)CCCC3 (stereo unspecified),94*,HIV RNase H inh-2=34
O=C(CSc1nc2ccccc2o1)NCCOc1ccccc1,-37,
CN1CCN(C(=O)C2CC(c3c(F)cccc3Cl)=NO2)CC1 (stereo unspecified),-10,
COC(=O)CCSCC(=O)Nc1nnc(C)s1,-5,
CCOC(=O)c1cc2sc(C)cc2n1CC(=O)Nc1cccc(C)c1C,-4,
CCCNC(=O)CCC(=O)Nc1ncc(-c2ccc(C)cc2)n1C,-6,
Cc1nn(-c2ccccc2)c(C)c1NC(=O)c1cccs1,-5,
CCCCCCS(=O)Cc1ccccc1 (stereo unspecified),-2,
CCN(CC)c1ccc(C=N/C(C#N)=C(\N)C#N)cc1,80*,HIV RNase H inh-2=45
COc1ccc(C2=Nn3c(nnc3-c3cccnc3)SC2)cc1OC,-17,
COC(=O)c1ccc(N2CCOCC2)c(NC(=O)Nc2cccc(OC)c2)c1,87*,HIV RNase H inh-2=-2
